ChEMBL document CHEMBL3433997, “St. Jude Leishmania screening dataset” (2016)

Experiments:
Format in all cases: functional
[1] = molecular target: Solute carrier family 2, facilitated glucose transporter member 1 (Homo sapiens) (UniProt P11166); experiment: ST_JUDE_LEISH: Cytotoxicity at 2uM final concentration against transgenic Leishmania Mexicana promastigotes LmGLUT1 that are glucose transport deficient and complemented with the human glucose transporter GLUT1. Activity is measured by DNA content using SYBR green in vitro
[2] = molecular target: Hexose transporter 1 (Plasmodium falciparum) (UniProt O97467); experiment: ST_JUDE_LEISH: Cytotoxicity at 2uM final concentration against transgenic Leishmania Mexicana promastigotes LmPfHT that are glucose transport deficient and complemented with the Plasmodium falciparum hexose transporter. Activity is measured by DNA content using SYBR green in vitro
[3] = molecular target: Glucose transporter (Leishmania mexicana) (UniProt O61059); experiment: ST_JUDE_LEISH: Cytotoxicity at 2uM final concentration against transgenic Leishmania Mexicana promastigotes LmGT2 that are glucose transport deficient and complemented with the L. Mexicana glucose transporter 2. Activity is measured by DNA content using SYBR green in vitro

Sequence of Solute carrier family 2, facilitated glucose transporter member 1 (Homo sapiens) (P11166 whole entry): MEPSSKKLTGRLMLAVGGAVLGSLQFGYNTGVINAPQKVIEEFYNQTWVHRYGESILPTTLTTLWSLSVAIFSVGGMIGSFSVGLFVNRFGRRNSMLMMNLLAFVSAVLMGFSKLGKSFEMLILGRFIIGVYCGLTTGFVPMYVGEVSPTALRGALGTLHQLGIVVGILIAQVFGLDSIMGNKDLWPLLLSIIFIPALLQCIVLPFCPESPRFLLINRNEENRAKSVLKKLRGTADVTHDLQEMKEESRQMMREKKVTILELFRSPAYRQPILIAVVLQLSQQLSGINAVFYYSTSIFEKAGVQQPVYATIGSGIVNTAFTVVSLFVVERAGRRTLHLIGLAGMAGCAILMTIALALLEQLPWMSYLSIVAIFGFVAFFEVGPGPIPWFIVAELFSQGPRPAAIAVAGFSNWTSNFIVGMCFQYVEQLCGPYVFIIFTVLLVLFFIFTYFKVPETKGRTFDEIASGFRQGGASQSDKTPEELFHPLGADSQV

| Structure (SMILES) | inhibition [1] [%] | inhibition [2] [%] | inhibition [3] [%] |
| --- | --- | --- | --- |
| CCOc1ccc(C(=O)Nc2cc(Br)c3c(c2)CNCC3)cc1Br | 11.7 | 12.7 | 6.15 |
| FC(F)(F)c1ccc2[nH]c(-c3ccc(-c4cccc(CNCC5CCCO5)c4)s3)nc2c1 (centres undefined) | 0.73 | 2.27 | 2.21 |
| c1cc(CN2CCCCC2)cc(-c2csc(-c3nc4ccccc4[nH]3)c2)c1 | 5.65 | 4.57 | 2.67 |
| COc1cc(Nc2nc(N)n(C(=O)c3ccc4c(c3)OCO4)n2)cc(OC)c1OC | 15.3 | 9.11 | 0.33 |
| COc1ccc(CCCCN2C(=O)C(c3ccccc3)(c3ccccc3)N=C2N)cc1 | 3.36 | 4.05 | 0.32 |
| FC(F)(F)c1ccc2[nH]c(-c3cccc(-c4cccc(CNCC5CCCO5)c4)c3)nc2c1 (centres undefined) | 4.7 | 3.63 | 3.26 |
| COc1cc2nc(C)nc(Nc3ccc4c(ccn4Cc4ccccc4)c3)c2cc1OC | 5.04 | 5.91 | 5.53 |
| FC(F)(F)c1ccc2[nH]c(-c3ccc(-c4ccc(CN5CCN(c6cnccn6)CC5)cc4)s3)nc2c1 | 2.24 | 1.86 | -2.19 |
| COc1ccc(N2CCN(CCCNC(=O)c3ccc(NC(=O)c4cc(Cl)cc(Cl)c4)cc3)CC2)c(OC)c1 | 4.49 | 0.82 | 3.87 |
| CC(C)c1ccc2c(c1)c(SC(C)(C)C)c(CC(C)(C)C#N)n2Cc1ccc(Cl)cc1 | 3.18 | 0.69 | -0.23 |
| Cc1cc(N[C@@H](Cc2ccccc2)C(=O)NCCCOC(C)C)nc(NCC2CCCCC2)n1 | 11.7 | 11.7 | 8.28 |
| Cc1cc(C(=O)NCc2ccc(-c3c(C)noc3C)cc2)n(-c2ccc(Cl)cc2)n1 | 8.7 | 7.89 | 2.6 |
| COc1cc2c(c(OC)c1[N+](=O)[O-])C=CC1(O2)N(C)c2ccc([N+](=O)[O-])cc2C1(C)C (centres undefined) | 4.19 | 0.99 | 1.36 |
| CC(=O)OCCN1C(=O)c2ccc3c4c(ccc(c24)C1=O)C(=O)N(CCOC(C)=O)C3=O | 3.05 | 2.04 | 0.78 |
| CCCCCCN1CCC(CNCc2cccc(Cl)c2)CC1 | 1.66 | 2.08 | 1.97 |
| c1ccc([C@H]2CN3CCSC3=N2)cc1 | -0.53 | 2.58 | -0.34 |
| CC(C)NCc1cccc(-c2cccc(NC(=O)c3cccc(C#N)c3)c2)c1 | 5.22 | 4.93 | 5.23 |

| Structure (SMILES) | inhibition [1] [%] | inhibition [2] [%] | inhibition [3] [%] |
| --- | --- | --- | --- |
| CCCCc1ccc(S(=O)(=O)Nc2ccc3c(c2)CCN(Cc2c[nH]c4cnccc24)CC3)cc1 | -1.78 | -0.79 | 5.76 |
| CO/C(=C\C=C\c1cc2cc(Cl)c(Cl)cc2[nH]1)C(=O)NCCCN1CCN(c2cccc(OCC(=O)Nc3cccc(C(=O)c4ccccc4)c3)c2)CC1 | 4.84 | 2.82 | 2.69 |
| O=C(Nc1ccc(Cl)cc1)Nc1ccc(-c2ccc(-c3nc4ccccc4[nH]3)cc2)cc1 | 2.4 | 3.97 | 0.96 |
| Cc1cccc2nc(-c3cccc(-c4cccc(C(=O)N5CCCCC5CN5CCC(O)C5)c4)c3)[nH]c12 (centres undefined) | 0.56 | 0.67 | -1.67 |
| N#Cc1ccc2c(c1)CCN(CCC1CCC(NC(=O)/C=C/c3ccc(F)c4ccccc34)CC1)CC2 (centres undefined) | 16.1 | 20.9 | 11.4 |
| c1ccc(-c2nc(Nc3ccncc3)sc2-c2ccccc2)cc1 | 4.18 | 4.94 | 1.21 |
| CN1CCN(CC(=O)Nc2ccc(-c3cccc(-c4nc5cc(F)ccc5[nH]4)c3)cc2)CC1 | -0.65 | 0.74 | -1.87 |
| Cc1ccc(NC(=O)c2ccc3nccnc3c2)cc1OC1CCN(Cc2ccc(F)cc2)CC1 | 10.6 | 11.1 | 10.5 |
| O=C(Nc1ccc(F)cc1F)NC1CCN(CCCCCNC(=O)C2CC2c2ccc(Cl)c(Cl)c2)CC1 (centres undefined) | 0.37 | 2.99 | 3.47 |
| CC(C)Cc1csc(NC(=O)C=Cc2ccco2)c1C(=O)O | -0.28 | 0.8 | -0.08 |
| COc1ccccc1-c1csc(C(=O)NCC2CCN(Cc3ccc(C(C)C)cc3)C2)c1 (centres undefined) | -1.65 | -2.5 | -1.65 |
| Nc1ncc(-c2cn[nH]c2)cc1-c1nc2ccc(F)cc2[nH]1 | 2.58 | 3.29 | 1.99 |
| COc1ccc2ncc(C#N)c(CCN3CCC(NCc4cnc5c(c4)OCCO5)CC3)c2n1 | 11.4 | 15.9 | 6.56 |
| Cc1ccc(C(=O)Nc2cccc(CN3CCCN(Cc4ccc(O)cc4)CC3)c2)s1 | -2.38 | 0.41 | 2.88 |
| Cc1cc(N2CCCC2)nc(Nc2ccc(NC(=O)c3ccccc3)cc2)n1 | 1.14 | 6.69 | 3.09 |
| CC(C)CCNC(=O)c1cnc2c(O)cccc2c1Nc1cccc(NC(=O)c2ccc(F)cc2)c1 | 4.52 | 7.98 | 0.01 |
